Source: PubChem
Hits are enriched below; roughly 4.3% of the tested compounds scored in any of these assays.
sPLA2-III inh – Blocks human group III sPLA2 activity. inhibition, % at 12.2 µM. Q9NZ20. hit rate 0.56% among 370,000. AID 743126. QFRET BODIPY PC-A2 liposome hydrolysis, fluorescence;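 active = inhibition above mean plus 3 SD of compounds lying within the high and low control bounds, cut at about 19% in these data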
ADAM17 inh – inhibitors of human ADAM17; P78536; recombinant ADAM17, EDANS/DABCYL FRET peptide cleavage; inhibition, % at 6.95 µM; hit rate 0.83% among 370,000;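 active = inhibition above the mean of compounds lying between control limits plus 3 SD, set per campaign, cut at about 8.5% in these data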
GRIN3A LBD mod – modulators (binders) of human NR3A ligand-binding domain; NR3A LBD differential scanning fluorimetry, Tm shift; 0% = protein alone, 100% = glycine-bound protein; Tm shift relative to glycine control, % at 25 µM; hit rate 2.5% among 340,000;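 active = melting temperature shift of at least 10% of the positive control shift, at one fixed dose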
ADAM10 inh – inhibitors of human ADAM10. recombinant ADAM10, EDANS/DABCYL FRET peptide cleavage, 3 h. hit rate 0.62% among 370,000. inhibition, % at 7 µM. O14672;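 active = inhibition above a per-campaign cutoff equal to the mean of compounds falling between control-based bounds plus 3 SD, cut at about 20% in these data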
Target sequence (O14672 214-748 limits assumed): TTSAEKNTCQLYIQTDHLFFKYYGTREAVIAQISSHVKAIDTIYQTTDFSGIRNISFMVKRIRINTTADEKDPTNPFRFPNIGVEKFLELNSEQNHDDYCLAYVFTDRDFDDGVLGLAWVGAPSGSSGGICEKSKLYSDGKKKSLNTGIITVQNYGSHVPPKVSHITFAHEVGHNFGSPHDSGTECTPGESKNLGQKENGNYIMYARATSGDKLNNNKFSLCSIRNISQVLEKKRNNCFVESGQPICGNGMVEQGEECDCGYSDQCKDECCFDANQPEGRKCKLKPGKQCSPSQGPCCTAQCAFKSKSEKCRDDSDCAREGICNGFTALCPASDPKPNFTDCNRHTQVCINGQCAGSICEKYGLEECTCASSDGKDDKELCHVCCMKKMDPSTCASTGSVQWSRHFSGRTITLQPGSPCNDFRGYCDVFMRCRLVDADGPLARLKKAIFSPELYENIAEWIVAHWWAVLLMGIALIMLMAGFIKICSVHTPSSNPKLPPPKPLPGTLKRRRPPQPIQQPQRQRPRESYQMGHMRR
FAS TE block – inhibitors of human fatty acid synthase thioesterase domain. P49327. recombinant FAS-TE, OMFH fluorogenic substrate, fluorescence endpoint. inhibition, % at 15 µM. hit rate 0.67% among 360,000;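 active = compounds whose normalised, plate-corrected inhibition of enzyme fluorescence in the single-dose primary screen is 50% or more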
hGIII sPLA2 conf – human GIII-sPLA2 inhibition, confirmation; recombinant hGIII-sPLA2, BODIPY PC-A2 QFRET fluorescence; shares compounds with sPLA2-III inh; hit rate 34% among 2,000; inhibition, % at 12.2 µM;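 active = mean inhibition across triplicates above the hit cutoff set in the earlier primary screen, cut at about 19% in these data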
BODIPY interf – optically interferes with 535nm fluorescence in sPLA2 counter-screen. shares compounds with sPLA2-III inh. BODIPY FL product fluorescence interference, QFRET. inhibition, % at 12.2 µM. hit rate 8.5% among 2,000;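 active = average inhibition above the solvent-only control mean plus 3 SD, cut at about 6% in these data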
BODIPY interf DR – 535nm optical interference dose response, HGIII-sPLA2 counter-screen; IC50, µM; BODIPY FL product fluorescence interference, cell-free; shares compounds with sPLA2-III inh; 240 tested, under 10 active;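 active = IC50 at or below 10 µM; inactive = IC50 above 10 µM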
Of the large screens only hits and unclear results are named; the others gave an inactive call (follow-up assays come after a bar, where shown).

COc1ccc(NC(=O)c2ccc3ncsc3c2)cc1	none
CNC(=S)NNC(=O)c1oc2nc(-c3ccccc3)cc(C)c2c1N	sPLA2-III inh 25 | hGIII sPLA2 conf inactive | BODIPY interf inactive
Cc1ccc(C)c(OCc2n[nH]c(=S)o2)c1	sPLA2-III inh 24 | hGIII sPLA2 conf inactive | BODIPY interf inactive
CC(=O)Nc1nc(COc2ccccc2)cs1	none
COc1ccc(C(=O)NC(=S)NNC(=O)c2cccc(C)c2)cc1	sPLA2-III inh 27 (no result: FAS TE block) | hGIII sPLA2 conf 38 | BODIPY interf inactive | BODIPY interf DR inactive
O=C(NC1CCCCN(Cc2ccc(OC(F)(F)F)cc2)C1=O)c1cccc(F)c1 (configuration not stated)	none (no result: GRIN3A LBD mod, FAS TE block)
c1ccc2cc(Cn3ccc4ccc(-c5ccc6cc[nH]c6c5)cc43)ccc2c1	sPLA2-III inh 23.2 (no result: GRIN3A LBD mod, FAS TE block) | hGIII sPLA2 conf inactive | BODIPY interf 10.3
Cc1ccccc1OCc1nc(-c2ccccc2)no1	none
Cc1ccccc1-n1c(=S)[nH]c2nc3c(cc2c1=O)COC(C)(C)C3	sPLA2-III inh 20 | hGIII sPLA2 conf inactive | BODIPY interf inactive
O=C(NC(=S)NNC(=O)c1ccccc1O)c1ccc([N+](=O)[O-])cc1	sPLA2-III inh 39 | hGIII sPLA2 conf 29 | BODIPY interf inactive | BODIPY interf DR inactive
C[N+](C)(C)CCCCCC(=O)/C=N/O	sPLA2-III inh 22 | hGIII sPLA2 conf inactive | BODIPY interf inactive
CCOC(=O)CNc1ncc([N+](=O)[O-])cc1C#N	sPLA2-III inh 22 | hGIII sPLA2 conf inactive | BODIPY interf inactive
COc1ccc(-n2c(-c3ccc(Cl)cc3)c[nH]c2=S)cc1	sPLA2-III inh 22 | hGIII sPLA2 conf 29 | BODIPY interf inactive
COc1ccc(C(C)NC(=S)NC2CCCC2)cc1OC (configuration not stated)	none
O=C(c1ccc(CS(=O)Cc2ccc(Cl)cc2)o1)N1CCN(c2cccc(Cl)c2)CC1 (configuration not stated)	none
CN(Cc1ccccc1)C(=O)OCc1cn(Cc2cccc(C(F)(F)F)c2)nn1	none (no result: GRIN3A LBD mod, FAS TE block)
CN(CC(=O)Nc1ccc(C#N)cc1)Cc1ccc(Cl)cc1	none
Cc1ccc(C(C)NC(=S)NC2CCCCC2)cc1C (configuration not stated)	sPLA2-III inh 20 (no result: GRIN3A LBD mod) | hGIII sPLA2 conf inactive | BODIPY interf inactive
CCCc1n[nH]c(=S)n1Cc1ccco1	sPLA2-III inh 21.7 | hGIII sPLA2 conf inactive | BODIPY interf inactive
O=C(CSc1ncnc2nc[nH]c12)c1ccccc1	none
COc1ccc(NC2CS(=O)(=O)CC2NCc2ccccc2)cc1 (configuration not stated)	sPLA2-III inh 21 | hGIII sPLA2 conf inactive | BODIPY interf inactive
O=C(Nc1ccc(Cl)c(Cl)c1)Nn1cnnc1	none
CC1CCCCC1NC(=O)CCn1c(=S)[nH]c2ccccc2c1=O (configuration not stated)	sPLA2-III inh 21 (no result: GRIN3A LBD mod) | hGIII sPLA2 conf 20 | BODIPY interf inactive
CC(C)(C)c1ccc(C(=O)NCC(=O)NNC(=O)c2ccccc2O)cc1	sPLA2-III inh 21 | hGIII sPLA2 conf inactive | BODIPY interf inactive
NC(=Nc1nc(-c2ccccn2)cc2ccccc12)c1ccccn1	sPLA2-III inh 21 | hGIII sPLA2 conf inactive | BODIPY interf inactive
Cc1cccc(-n2[nH]c3c4c(ccc3c2=O)C(=O)c2ccccc2C4=O)c1	none
O=C(NC(=S)NNC(=O)c1ccccc1O)c1ccccc1	sPLA2-III inh 31 | hGIII sPLA2 conf 25 | BODIPY interf inactive
